For eight compounds, growth results are on record in PubChem BioAssay (NCI).

Test systems include HCT-15 colon; HT29 colon; SNB-75 CNS; SNB-19 CNS; PC-3 prostate; SK-MEL-5 melanoma; UACC-62 melanoma; LOX IMVI melanoma; SK-MEL-28 melanoma; SK-MEL-2 melanoma; EKVX NSCLC; SN12C renal; UO-31 renal; TK-10 renal; CAKI-1 renal; A498 renal; CCRF-CEM leukemia; MOLT-4 leukemia; U251 CNS; ACHN renal.
Holding throughout (assay): NCI-60 one-dose screen, 48 h (100 = growth as untreated, 0 = no growth, -100 = all killed)
Common to all, as to settings: 10 µM unless noted

Structures are written as SMILES. This is part of a sample that, as a whole, favours compounds with a hit. Of some 83,000 tested, about 20% had one in any assay.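 Cell lines were cultured in 96-well plates, exposed to a single compound concentration, and assessed for percent growth 48 hours later.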 Values without a mark were called inactive. Calls of active or inactive are those of the source. How the source made its calls: active means growth percent below 10; inactive means the rest.

`Cn1ccnc1C(=O)/C=C/c1ccc(C(=O)Nc2nc3ccccc3[nH]2)cc1`: the growth in the assay with HCT-15 colon was 24.3%; in the assay on HT29 colon it was 8.78% (active); in the assay with SNB-75 CNS, -17% (active); in the assay on SNB-19 CNS it was 41.1%; in the assay with PC-3 prostate, 38.1%; in the assay with SK-MEL-5 melanoma, 83.1%. Besides, the growth with UACC-62 melanoma is 74.7%; with LOX IMVI melanoma, 11.5%; with SK-MEL-28 melanoma, 89.7%; with SK-MEL-2 melanoma, 85.4%; in the assay on EKVX NSCLC it was 62.3%; with SN12C renal, 51.7%. For the same compound, the growth in the assay on UO-31 renal is 28.3%; in the assay with TK-10 renal, 66.5%; in the assay on CAKI-1 renal, 18.6%; in the assay on A498 renal it was 51.1%; with CCRF-CEM leukemia it was 15.4%; with MOLT-4 leukemia, 45.2%.

On to `CCCCCc1c(C)[nH]c(/C=C2\N=C(c3ccc[nH]3)C=C2Oc2ccccc2)c1C`, for which the growth is -99.5% [100 µM] (active) with HCT-15 colon; -56.9% [100 µM] (active) with HT29 colon; -62.1% [100 µM] (active) in the assay with SNB-75 CNS; -95.2% [100 µM] (active) in the assay on SNB-19 CNS; -99.6% [100 µM] (active) with U251 CNS; -21.6% [100 µM] (active) in the assay on PC-3 prostate. The growth with UACC-62 melanoma is -92.3% [100 µM] (active); with LOX IMVI melanoma, -90% [100 µM] (active); in the assay with SK-MEL-2 melanoma, -63.3% [100 µM] (active); in the assay with SN12C renal it was -63.4% [100 µM] (active); in the assay on UO-31 renal it was -70.1% [100 µM] (active); in the assay on TK-10 renal it was -62% [100 µM] (active). For the same compound, the growth was -61% [100 µM] (active) in the assay with ACHN renal, -62.8% [100 µM] (active) with CAKI-1 renal, -75.3% [100 µM] (active) in the assay on A498 renal and -40.2% [100 µM] (active) with MOLT-4 leukemia.

For `Cc1ccc(-c2csc(N)n2)cc1`, the growth in the assay with HCT-15 colon was 99.9%; with HT29 colon, 93.6%; in the assay on SNB-75 CNS it was 93.2%; in the assay with SNB-19 CNS, 98.1%; in the assay with U251 CNS it was 92.9%; with PC-3 prostate, 91.2%. Besides, the growth in the assay on UACC-62 melanoma is 99%; in the assay on LOX IMVI melanoma it was 101%; with SK-MEL-28 melanoma, 110%; in the assay on SK-MEL-2 melanoma, 107%; in the assay with EKVX NSCLC, 104%; with UO-31 renal, 88.6%. Moreover, the growth with TK-10 renal was 97.2%; in the assay with ACHN renal, 97.7%; in the assay on CAKI-1 renal, 99.2%; in the assay on CCRF-CEM leukemia, 92%; in the assay with MOLT-4 leukemia, 90.3%.

As to `O=C1C=CC(=O)N1c1ccccc1N1C(=O)C=CC1=O`, the growth in the assay on HCT-15 colon was 99.6%; with HT29 colon, 99.2%; in the assay on SNB-75 CNS, 91.7%; with SNB-19 CNS, 91%; in the assay with PC-3 prostate, 97.5%; in the assay with SK-MEL-5 melanoma it was 106%. Also, the growth in the assay with UACC-62 melanoma was 87.4%; in the assay with LOX IMVI melanoma, 97.2%; in the assay with SK-MEL-28 melanoma, 114%; in the assay on SK-MEL-2 melanoma, 98.6%; in the assay with EKVX NSCLC, 115%; with SN12C renal, 97.5%. Besides, the growth is 79.4% with UO-31 renal; 97.3% in the assay with TK-10 renal; 88% with ACHN renal; 101% in the assay with A498 renal; 1.88% (active) in the assay on CCRF-CEM leukemia; 99.2% in the assay on MOLT-4 leukemia.

Turning to `CC(=O)O[C@H]1CC[C@@]2(C)C(=CC[C@@H]3[C@@H]2CC[C@]2(C)C(c4cccnc4)=CC[C@@H]32)C1`, the growth with HCT-15 colon was 51.4%; in the assay with HT29 colon it was 22.1%; in the assay on SNB-75 CNS it was 51%; in the assay on SNB-19 CNS, 72.3%; with U251 CNS, 53%; in the assay on SK-MEL-5 melanoma it was 20.9%. In addition, the growth is 44.1% in the assay with UACC-62 melanoma; 63.4% in the assay on LOX IMVI melanoma; 44.4% in the assay with SK-MEL-28 melanoma; 23.6% with SK-MEL-2 melanoma; 49.5% in the assay with EKVX NSCLC; 96.7% with SN12C renal. Moreover, the growth in the assay with UO-31 renal is 33.5%; with TK-10 renal it was 90.8%; in the assay with ACHN renal, 44.7%; in the assay with A498 renal, 91.5%; in the assay on CCRF-CEM leukemia, 48.3%; in the assay with MOLT-4 leukemia it was 46%.

With `Oc1ccccc1/C=N/N1CCCCCC1`, the growth in the assay with HCT-15 colon was 93.7%; in the assay on HT29 colon, 97.6%; in the assay with SNB-75 CNS it was 80.3%; with SNB-19 CNS it was 97.1%; in the assay with U251 CNS it was 120%; in the assay on UACC-62 melanoma, 85.9%. Moreover, the growth in the assay with LOX IMVI melanoma is 96%; with SK-MEL-28 melanoma, 109%; with SK-MEL-2 melanoma, 103%; with EKVX NSCLC it was 115%; in the assay on SN12C renal, 93.6%; with UO-31 renal, 83.1%. Besides, the growth is 103% with TK-10 renal, 105% in the assay with ACHN renal, 76% in the assay with CCRF-CEM leukemia and 95.1% in the assay on MOLT-4 leukemia.

`CC(C)Sc1nc(Cl)c(C#N)c(-c2ccc(F)cc2)n1`: the growth with HCT-15 colon is 87.4%; in the assay with HT29 colon, 103%; in the assay with SNB-75 CNS, 97.3%; in the assay on SNB-19 CNS, 113%; in the assay on PC-3 prostate it was 106%; with SK-MEL-5 melanoma, 100%. In addition, the growth in the assay on UACC-62 melanoma was 102%; with LOX IMVI melanoma, 70.2%; in the assay on SK-MEL-28 melanoma, 119%; in the assay with SK-MEL-2 melanoma it was 98.2%; in the assay on EKVX NSCLC, 99.2%; in the assay on SN12C renal, 97.3%. Further, the growth in the assay on UO-31 renal was 85.6%; with ACHN renal, 101%; in the assay on CAKI-1 renal, 104%; in the assay on A498 renal it was 99.9%; with CCRF-CEM leukemia, 6.61% (active); in the assay with MOLT-4 leukemia, 7.38% (active).

`CC(=O)Nc1cc(C(c2ccccc2)c2ccccc2)cc(C(c2ccccc2)c2ccccc2)c1C`: the growth is 50.5% with HCT-15 colon; 47.8% with HT29 colon; 34.2% in the assay on SNB-75 CNS; 71.4% in the assay with SNB-19 CNS; 15.4% with PC-3 prostate; 45.6% with SK-MEL-5 melanoma. Also, the growth with UACC-62 melanoma is 50%; in the assay with LOX IMVI melanoma, 53%; in the assay on SK-MEL-28 melanoma, 56.8%; with SK-MEL-2 melanoma, 27%; in the assay with EKVX NSCLC, 61.4%; in the assay with SN12C renal, 69.7%. In addition, the growth with UO-31 renal is 49.3%; with TK-10 renal it was 84.3%; with ACHN renal, 51.1%; with CAKI-1 renal, 49.2%; in the assay on CCRF-CEM leukemia it was 34.1%.
